Our source for the outcome and AC50 values is PubChem BioAssay (EPA / NIEHS).

Results filed as inconclusive are left out. The source holds several records for some structures; these can differ, active in one and inactive in another. Calls of active or inactive are those of the source. The calls were made as follows: active = hit-call score of the fitted dose curve at least 0.9, where 1 is the maximum; inconclusive = response in the unintended direction; inactive = score below 0.9.

Sequence of rat Thyrotropin Releasing Hormone Receptor (TRH), Trhr (gene 25570) (Q01717 whole entry, looked up): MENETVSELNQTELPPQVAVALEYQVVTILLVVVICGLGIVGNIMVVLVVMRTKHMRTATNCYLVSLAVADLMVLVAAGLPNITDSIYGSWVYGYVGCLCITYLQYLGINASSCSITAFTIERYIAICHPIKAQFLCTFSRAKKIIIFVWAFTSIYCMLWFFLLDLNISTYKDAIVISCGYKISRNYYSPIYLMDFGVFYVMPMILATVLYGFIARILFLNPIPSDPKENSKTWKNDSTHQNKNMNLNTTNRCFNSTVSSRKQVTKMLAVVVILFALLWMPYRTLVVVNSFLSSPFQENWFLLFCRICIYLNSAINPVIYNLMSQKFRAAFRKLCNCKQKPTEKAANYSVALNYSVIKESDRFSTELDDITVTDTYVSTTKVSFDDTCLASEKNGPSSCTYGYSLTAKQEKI

The experiment has as its target rat Thyrotropin Releasing Hormone Receptor (TRH), Trhr (gene 25570) (UniProt Q01717). As to the kind of experiment: NVS_GPCR_rTRH: NovaScreen (NVS) G Protein-Coupled Receptor Assay for rat Thyrotropin Releasing Hormone Receptor (TRH) (AID 2283329).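 Also: hit means lower bound tracer signal versus DMSO baseline.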 How it is done:
NVS_GPCR_rTRH is a biochemical, single-readout assay that uses extracted gene-proteins from Rat forebrain membranes in a tissue-based cell-free assay. Measurements were taken 4 hours after chemical dosing in a 48-well plate.NVS_GPCR_rTRH is one of one assay component(s) measured or calculated from the NVS_GPCR_rTRH assay. It is designed to make measurements of radioligand binding, a form of binding reporter, as detected with scintillation counting signals by Filter-based radiodetection technology.Data from the assay component NVS_GPCR_rTRH was analyzed into 1 assay endpoint. This assay endpoint, NVS_GPCR_rTRH, was analyzed in the positive analysis fitting direction relative to DMSO as the negative control and baseline of activity. Using a type of binding reporter, loss-of-signal activity can be used to understand changes in the binding as they relate to the gene Trhr. Furthermore, this assay endpoint can be referred to as a primary readout, because the performed assay has only produced 1 assay endpoint. To generalize the intended target to other relatable targets, this assay endpoint is annotated to the gpcr intended target family, where the subfamily is rhodopsin-like receptor.
Binding assays used specific radioligands (tritiated, iodinated) with non-radioactive competitive displacement ligands in agonist or antagonist protocols (as indicated) and various reference compounds and inhibitors to titrate specific binding to receptors and transporters. Most enzyme assays (CYPs, kinases, phosphatases, proteases, HDACs) used recombinant protein and specific substrates (fluorescence mostly, some colorimetric and radioactive) and inhibitors, followed by a biochemical separation of substrate and product. All assays for the biochemical HTS were initially run in duplicate at a single concentration (10 uM for CYP450 assays and 25 uM for all others). […] Each assay was run with positive and negative controls, and concurrent controls on every plate. The follow-up (secondary) screen tested active chemical-pairs in concentration series, as well as a few additional assays not tested in the primary screen, some selected negative inactives, and several cases re-run in the concentration series for confirmatory purposes.
In the case of `Nc1c(Cl)c(Cl)nc(C(=O)O)c1Cl`, the compound was classed as inactive.
Consider `CCOC(=O)C(C)OC(=O)c1cc(Oc2ccc(C(F)(F)F)cc2Cl)ccc1[N+](=O)[O-]` (stereo not drawn), for which the compound was called inactive.
With `CCN(CC)C(=O)C(C)Oc1cccc2ccccc12` (stereo not drawn), the AC50 is 42.2 µM (active) and the outcome was inactive.
For `CC1(C)CON(Cc2ccccc2Cl)C1=O`, the compound was classed as inactive.
Same read-out and setting: the value for `CC(C)C1(C)N=C(c2ncccc2C(=O)O)NC1=O` (stereo not drawn) was “inactive”; that for `CCCCC(O)(Cn1cncn1)c1ccc(Cl)cc1Cl` (stereo not drawn) was “inactive”.
Regarding `CCNC(=O)NC(=O)C(C#N)=NOC`, the compound was classed as inactive.
Take `COC(=O)c1c(C(F)F)nc(C(F)(F)F)c(C2=NCCS2)c1CC(C)C`: the concentration at half-maximal activity (AC50) is 25 µM (active).
As for `CCOP(=S)(OCC)Oc1nc(Cl)n(C(C)C)n1`, the compound was called inactive.
With `CCOc1nc(F)cc2nc(S(=O)(=O)Nc3c(Cl)cccc3Cl)nn12`, the compound was called inactive.
Same read-out and setting: to `Nc1cnn(-c2ccccc2)c(=O)c1Cl` belongs “inactive”; to `Cc1cnc(C2=NC(C)(C(C)C)C(=O)N2)c(C(=O)O)c1` (stereo not drawn), “inactive”.

One may read the AC50 as the concentration giving half of the maximal activity seen.
